These results are taken from PubChem BioAssay (NCATS).

Results filed as inconclusive are left out. Active and inactive are the calls of the source. Unless noted, calls come from the whole dose curve; as a rule, active = well fitted curve in the direction sought with a large enough effect; inconclusive = small, poorly fitted or top-dose-only effect, or another doubt; inactive = no such curve, though single readings can be large; an effect the other way counts as inactive or inconclusive.

The target in assay [1] is Lysosomal acid glucosylceramidase (Homo sapiens) (UniProt P04062). Briefly: Glucocerebrosidase-p2 (AID 348; in the data active = potency below about 10 µM; note: potency is the fitted concentration of half-maximal effect). To be noted: purified GBA, blue fluorogenic substrate, 40 min. In outline: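 Compounds titrated from 0.6 nM upwards against 0.2 nM enzyme in pH 5.9 citric acid/KH2PO4, taurocholate, tween-20; blue fluorogenic substrate 80 uM, 40 min room temperature, stopped and read Ex 365/Em 440 for AC50.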
Lysosomal acid glucosylceramidase (Homo sapiens), sequence (P04062 whole entry, looked up): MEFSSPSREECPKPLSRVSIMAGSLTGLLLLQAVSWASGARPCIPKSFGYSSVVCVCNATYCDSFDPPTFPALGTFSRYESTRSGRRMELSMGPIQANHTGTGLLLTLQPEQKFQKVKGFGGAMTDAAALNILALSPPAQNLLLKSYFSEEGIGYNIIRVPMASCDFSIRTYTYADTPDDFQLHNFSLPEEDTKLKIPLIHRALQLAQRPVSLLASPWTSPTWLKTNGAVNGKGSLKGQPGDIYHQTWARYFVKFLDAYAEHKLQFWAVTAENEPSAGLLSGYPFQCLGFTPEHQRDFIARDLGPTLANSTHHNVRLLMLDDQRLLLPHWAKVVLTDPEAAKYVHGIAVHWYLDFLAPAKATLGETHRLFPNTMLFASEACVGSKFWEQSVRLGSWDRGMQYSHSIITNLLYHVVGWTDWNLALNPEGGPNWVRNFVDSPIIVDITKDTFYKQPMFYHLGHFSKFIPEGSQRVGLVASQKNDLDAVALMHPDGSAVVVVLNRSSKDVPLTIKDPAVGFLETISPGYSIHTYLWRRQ

Assay [2] addresses Cytochrome P450 1A2 (Homo sapiens) (UniProt P05177). Briefly: p450-cyp1a2 (AID 410; calls by dose curve; note: potency is the fitted concentration of half-maximal effect). Particulars: recombinant CYP1A2, luciferin-ME demethylation, luminescence; series mostly up to 57 µM. In a few lines:
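Luminescent readout of luciferin formed from Luciferin-ME by human CYP1A2; data normalized against complete inhibition by 57 uM furafylline. Enzyme 20nM, substrate 100uM at Km, 100mM KPO4 buffer, 60 min reaction at room temperature.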

The target of assay [3] is Glucocorticoid receptor (Homo sapiens) (UniProt P04150). Briefly: GR-GFP Redistribution (AID 450;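 active = compounds whose dose series gives a full or clear partial fitted curve of increased nuclear translocation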; note: potency is the fitted concentration of half-maximal effect). To be noted: U2OS GR-GFP nuclear translocation, laser cytometry, 2 h.
Glucocorticoid receptor (Homo sapiens), sequence (P04150 whole entry, looked up): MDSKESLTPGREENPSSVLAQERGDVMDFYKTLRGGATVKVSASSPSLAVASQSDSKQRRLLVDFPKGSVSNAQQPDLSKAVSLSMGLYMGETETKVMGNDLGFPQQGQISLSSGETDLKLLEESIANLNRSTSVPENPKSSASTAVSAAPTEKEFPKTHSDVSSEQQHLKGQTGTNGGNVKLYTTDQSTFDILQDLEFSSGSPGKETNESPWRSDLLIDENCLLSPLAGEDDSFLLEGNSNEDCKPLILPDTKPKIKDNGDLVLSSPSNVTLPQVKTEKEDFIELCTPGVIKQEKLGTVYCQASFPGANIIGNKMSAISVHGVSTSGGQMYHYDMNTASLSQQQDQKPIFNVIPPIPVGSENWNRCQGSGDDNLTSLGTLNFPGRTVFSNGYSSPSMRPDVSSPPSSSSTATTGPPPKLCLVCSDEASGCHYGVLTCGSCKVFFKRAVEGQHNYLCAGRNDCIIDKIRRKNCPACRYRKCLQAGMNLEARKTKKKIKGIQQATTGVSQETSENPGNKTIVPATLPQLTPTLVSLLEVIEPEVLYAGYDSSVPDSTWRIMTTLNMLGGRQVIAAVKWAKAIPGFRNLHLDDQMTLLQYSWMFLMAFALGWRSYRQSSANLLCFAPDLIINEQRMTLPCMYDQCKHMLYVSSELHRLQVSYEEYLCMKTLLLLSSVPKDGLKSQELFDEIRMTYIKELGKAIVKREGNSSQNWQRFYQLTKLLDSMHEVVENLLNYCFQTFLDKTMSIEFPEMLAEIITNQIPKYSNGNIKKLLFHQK
Assay [4] has the same target. Briefly: GR-EFC Redistribution (AID 451; calls by dose curve; note: potency is the fitted concentration of half-maximal effect). Particulars: CHO-K1 GR-EFC translocation, beta-gal luminescence, 2 h. In a few lines:
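CHO-K1 cells expressing nuclear EA and GR-ED fragments of b-gal; compounds titrated up to 46 uM final, 2 h at 37 C. GR nuclear translocation read as complemented b-gal luminescence after 1 h RT detection.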

The target of assay [5] is Mitogen-activated protein kinase 10 (Mus musculus) (UniProt Q61831). Briefly: JNK3 AlphaScreen Assay (AID 530; active = well fitted curve in either direction with a large enough effect, not every such curve was filed as active;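 note: kinase came from lysate of stimulated human HepG2 cells; signal reports phosphorylation of biotinylated GST-cJun 1-79 at Ser73 with 10 µM ATP; % is set by controls: 0 for no effect and ±100 for the full control effect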). Particulars: JNK3 lysate, c-Jun phosphorylation; series mostly up to 57.1 µM. In a few lines:
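Pre-activated (IL-1β/TNFα) JNK3 in HepG2 lysates phosphorylates biotin-GST-cJun(1-79), 10 uM ATP; anti-phospho-cJun(Ser73) AlphaScreen read at room temperature, pH 7.6 Tris buffer. Compounds pre-incubated 15 min as titrations.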
Background: Alpha assays give light when donor and acceptor beads are brought close together.

The target of assay [6] is 3',5'-cyclic-AMP phosphodiesterase 4B (Homo sapiens) (UniProt Q07343). Briefly: qHTS Assay for Inhibitors of PDE-IV (AID 607; active = well fitted activation curve with a large enough effect in the main read-out, with a control signal flat, not every such curve was filed as active; note: % of control where 0% means no effect). Particulars: HEK293 ACTOne CNG channel cells, membrane potential fluorescence; series mostly up to 22.9 µM. In a few lines: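 HEK293 ACTOne cells with CNG channel (1000/well), endogenous PDE4; membrane potential dye, compounds up to 22.9 uM final. Fluorescence Ex 535/Em 590; RO 20-1724 (100 uM final) as reference.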
3',5'-cyclic-AMP phosphodiesterase 4B (Homo sapiens), sequence (Q07343 whole entry, looked up): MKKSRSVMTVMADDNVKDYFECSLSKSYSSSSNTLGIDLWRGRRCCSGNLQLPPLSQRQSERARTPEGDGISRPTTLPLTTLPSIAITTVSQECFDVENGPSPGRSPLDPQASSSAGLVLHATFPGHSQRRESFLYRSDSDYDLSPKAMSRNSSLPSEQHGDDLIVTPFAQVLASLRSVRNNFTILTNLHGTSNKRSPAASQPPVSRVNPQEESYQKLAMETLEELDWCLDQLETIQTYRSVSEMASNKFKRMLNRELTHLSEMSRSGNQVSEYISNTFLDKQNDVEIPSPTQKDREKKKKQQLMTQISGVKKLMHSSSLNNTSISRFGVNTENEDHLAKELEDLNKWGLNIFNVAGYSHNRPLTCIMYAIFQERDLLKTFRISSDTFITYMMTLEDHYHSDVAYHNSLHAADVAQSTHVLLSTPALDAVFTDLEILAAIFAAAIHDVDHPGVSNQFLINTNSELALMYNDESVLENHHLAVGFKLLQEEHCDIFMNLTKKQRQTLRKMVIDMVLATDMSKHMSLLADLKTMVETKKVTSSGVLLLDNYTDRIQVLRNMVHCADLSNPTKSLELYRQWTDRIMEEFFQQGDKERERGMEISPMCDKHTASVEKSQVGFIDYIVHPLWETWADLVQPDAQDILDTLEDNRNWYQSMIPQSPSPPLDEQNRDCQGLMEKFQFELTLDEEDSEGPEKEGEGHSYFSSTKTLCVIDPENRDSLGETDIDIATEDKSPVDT
Background: Quantitative high-throughput screening tests each substance at several concentrations.

Assay [7] concerns the target Cytochrome P450 3A4 (Homo sapiens) (UniProt P08684). Briefly: qHTS Assay for Activators of Cytochrome P450 3A4 (AID 885). Note: nearly all actives have a fitted effect of over 65% in size. Particulars: recombinant CYP3A4, Luciferin-PPXE luminescence, 60 min; series mostly up to 57.1 µM. In outline: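 Human CYP3A4 (20 nM) with Luciferin-PPXE at 25 uM (its KM) in 200 mM KPO4; 10 min compound preincubation, then NADPH regeneration and 60 min reaction at RT. Luciferin read by luminescence; normalized to 57 uM ketoconazole full inhibition.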

A short description of assay [8]: qHTS Assay for Identification of Small Molecule Agonists for Hypoxia Response Element Signaling Pathway (AID 914; active = well fitted activation curve with a large enough effect in the signal ratio, with a control signal flat, not every such curve was filed as active; the % refers to the signal ratio; note: potency is the fitted concentration of half-maximal effect). To be noted: ME-180 HRE-bla reporter, beta-lactamase ratio, CoCl2, 17 h; activation: stronger effect = higher value. In a few lines: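 ME-180 cells carrying an HRE-driven beta-lactamase reporter were treated with compounds in a titration series plus an EC50 level of CoCl2 for 17 h at 37 degrees Celsius; CCF4 readout as the 460nm/530nm ratio gave AC50 values.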

Assay [9] in a line: qHTS Assay for Lipid Storage Modulators (AID 1519; calls by dose curve). To be noted: Drosophila S3 cells, BODIPY lipid droplet/cell ratio, laser cytometry, cells loaded with oleic acid; for activity change, negative = inhibition: at 57.5 µM (top of the series). In outline:
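Cells seeded at 5,000 per well were treated with compounds over a concentration series and loaded with oleic acid (400 uM, as added). Lipid droplet fluorescence (488 nm excitation, 500-530 nm channel) was read by laser-scanning cytometry and normalized to 20 uM Triacsin C.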

Assay [10] concerns the target Dual specificity protein kinase CLK4 (Homo sapiens) (UniProt Q9HAZ1). Briefly: qHTS Assay for Inhibitors of CDC-like Kinase 4 (Kinase-Glo Assay) (AID 1770). Note: % is set by controls: 0 for no effect and ±100 for the full control effect; nearly all actives have a fitted effect of over 65% in size. To be noted: recombinant Clk4, Kinase-Glo ATP depletion luminescence; series mostly up to 66.7 µM. In outline:
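Substrate mix (RS peptide 100 uM, ATP 1 uM) dispensed, compound pinned in, then Clk4 added to 25 nM final. Incubated 4.5 h at RT; Kinase-Glo reagent added, luminescence read after 5 min.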

Assay [11] has the same target. Briefly: qHTS Assay for Inhibitors of CDC-like Kinase 4 (ADP-Glo Assay) (AID 1771). Note: % is set by controls: 0 for no effect and ±100 for the full control effect; nearly all actives have a fitted effect of over 70% in size. Particulars: recombinant CLK4, ADP-Glo luminescence; series mostly up to 80 µM. In a few lines:
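Luminescence from ADP-Glo reports ADP produced by 25 nM Clk4 acting on 100 uM RS repeat peptide with 1 uM ATP over 1 hr at room temperature; residual ATP is depleted before ADP is converted to ATP for detection.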

The target is the same in assay [12]. Briefly: qHTS Assay for Inhibitors of CDC-like Kinase 4 (ADP-FP Assay) (AID 1795).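 Note: recombinant human CLK4 phosphorylating RS repeat peptide at 1 µM ATP; % is set by controls: 0 for no effect and ±100 for the full control effect; nearly all actives have a fitted effect of over 60% in size.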 Particulars: Transcreener ADP fluorescence polarization; series mostly up to 50 µM. In a few lines:
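Clk4 6.25 nM; RS peptide 100 uM; ATP 1 uM; 25 mM Tris pH 7.5, 10 mM MgCl2; 1 h reaction. ADP detected via antibody/orange tracer FP displacement; TG003 positive control.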

In assay [13] the target is Ubiquitin carboxyl-terminal hydrolase 1 (Homo sapiens) (UniProt O94782). The experiment in a line: Inhibitors of USP1/UAF1: Pilot qHTS (AID 504865).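 Note: rhodamine fluorescence freed from ubiquitin-rhodamine substrate followed over time; top concentration of the series differs between compounds; % is set by controls: 0 for no effect and ±100 for the full control effect; nearly all actives have a fitted effect of over 35% in size.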 Particulars: purified USP1/UAF1, Ub-rhodamine cleavage fluorescence; series mostly up to 54.9 µM. In a few lines:
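In 50mM HEPES pH 7.8 containing 0.5mM EDTA, 1mM TCEP, 0.1 mg/ml BSA and 0.01% Tween-20, 1nM USP1/UAF1 is exposed to compound for 15 min, then Ub-Rho (150nM final) is added and fluorescence is read over time.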

Assay [14] in a line: Primary qHTS for small molecule stabilizers of the endoplasmic reticulum resident proteome: Secreted ER Calcium Modulated Protein (SERCaMP) assay (AID 1508630). Note: % is set by controls: 0 for no effect and ±100 for the full control effect. To be noted: SH-SY5Y GLuc-SERCaMP (Gaussia luciferase released on ER calcium loss) secretion, thapsigargin, luminescence; series mostly up to 38.4 µM. In outline:
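GLuc-SERCaMP-expressing SH-SY5Y cells, pretreated 16 h with compound, are challenged with thapsigargin to empty ER calcium stores; after 4 h, coelenterazine is added directly to the medium and luminescence is imaged.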

Assay [15] has as its target Cytochrome P450 2C19 (Homo sapiens) (UniProt P33261). Briefly: qHTS Assay for Inhibitors and Substrates of Cytochrome P450 2C19 (AID 899). Note: % is set by controls: 0 for no effect and ±100 for the full control effect; nearly all actives have a fitted effect of over 60% in size. To be noted: recombinant CYP2C19, luciferin-H EGE luminescence; series mostly up to 57.1 µM. In a few lines:
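Signal comes from luciferase acting on luciferin released by CYP2C19-mediated hydroxylation of Luciferin-H EGE, 10uM (KM). Assay mix: 5nM enzyme, 50mM KPO4; 60 min at 37C with NADPH regeneration. Data normalized against 57uM ketoconazole.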

The nature of assay [16]: AP1 Signaling Pathway (AID 357; active = well fitted curve in either direction with a large enough effect, not every such curve was filed as active;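 note: ME-180 reporter cells stimulated with EGF at its EC50 level; % is set by controls: 0 for no effect and ±100 for the full control effect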). To be noted: ME-180 AP-1-bla reporter, EGF-induced, beta-lactamase ratio, 5 h; at 7.69 µM (top of the series) unless noted. In a few lines:
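Read-out was the 460nm/530nm emission ratio (excitation 405nm) after CCF4 loading for 2.5 hours at room temperature. Cells carried an AP-1-driven beta-lactamase reporter, were stimulated with EC50 EGF plus compound for 5 hours, and AC50 values came from titrations.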

The nature of assay [17]: NFAT Signaling Pathway (AID 444; active = well fitted curve in either direction with a large enough effect, not every such curve was filed as active;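 note: carbachol stimulus at about its EC50 of 1 µM final; % is set by controls: 0 for no effect and ±100 for the full control effect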). Particulars: Jurkat NFAT-bla M1, carbachol, beta-lactamase ratio, 5 h; at 7.69 µM (top of the series) unless noted. In a few lines:
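Jurkat cells with NFAT-driven β-lactamase reporter and co-expressed M1 receptor, stimulated with carbachol (final 1 uM, ~EC50), compound titration, 5 h at 37 °C. CCF4 loaded 1 h at RT; 460/530 nm ratio gave %activity and AC50.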

Assay [18] is described as follows: Stat Signaling Pathway (AID 446; active = well fitted curve in either direction with a large enough effect, not every such curve was filed as active). Particulars: ME-180 (cervical carcinoma) SIE beta-lactamase reporter, IL-6 stimulated, 5 h; at 7.69 µM (top of the series) unless noted. In a few lines:
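ME-180 cells carrying a SIE-driven beta-lactamase reporter are stimulated with 40 pM IL-6 for 5 h at 37C in the presence of compound. The 460/530 nm FRET substrate ratio is read after 2.5 h at RT. Data are normalised to 300 pM IL-6 and to 125 nM JAK inhibitor controls.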

The target of assay [19] is Cytochrome P450 3A4 (Homo sapiens) (UniProt P08684). The experiment in a line: qHTS Assay for Inhibitors and Substrates of Cytochrome P450 3A4 (AID 884). Note: potency is the fitted concentration of half-maximal effect; nearly all actives have a fitted effect of over 50% in size. To be noted: recombinant CYP3A4, Luciferin-PPXE luminescence; series mostly up to 57.1 µM. In outline:
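20 nM human CYP3A4 with 25 uM Luciferin-PPXE (at KM) in 200 mM KPO4, preincubated 10 min with compound; NADPH regeneration started a 60 min RT reaction. Luciferin detected by luminescence, normalized to 57 uM ketoconazole as full inhibition.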

Setting [20] is: measured here: cell count channel max response.
Where [21] appears, read: measured here: lipid channel max response.

Cytochrome P450 3A4 (Homo sapiens), sequence (P08684 whole entry, looked up): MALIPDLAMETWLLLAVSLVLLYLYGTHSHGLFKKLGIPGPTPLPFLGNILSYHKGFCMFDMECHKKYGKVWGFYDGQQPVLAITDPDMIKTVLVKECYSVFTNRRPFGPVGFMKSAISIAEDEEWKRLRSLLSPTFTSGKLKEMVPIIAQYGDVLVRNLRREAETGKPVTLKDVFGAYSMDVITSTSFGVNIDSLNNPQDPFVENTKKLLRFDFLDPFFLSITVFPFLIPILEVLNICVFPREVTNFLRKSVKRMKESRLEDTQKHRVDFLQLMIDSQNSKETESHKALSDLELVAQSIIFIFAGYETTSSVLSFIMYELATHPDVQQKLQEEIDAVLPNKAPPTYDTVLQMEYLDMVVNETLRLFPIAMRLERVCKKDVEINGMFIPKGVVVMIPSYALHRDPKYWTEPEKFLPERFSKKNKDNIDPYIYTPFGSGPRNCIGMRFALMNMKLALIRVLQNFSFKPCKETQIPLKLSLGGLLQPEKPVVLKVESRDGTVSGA
Dual specificity protein kinase CLK4 (Homo sapiens), sequence (Q9HAZ1 whole entry, looked up): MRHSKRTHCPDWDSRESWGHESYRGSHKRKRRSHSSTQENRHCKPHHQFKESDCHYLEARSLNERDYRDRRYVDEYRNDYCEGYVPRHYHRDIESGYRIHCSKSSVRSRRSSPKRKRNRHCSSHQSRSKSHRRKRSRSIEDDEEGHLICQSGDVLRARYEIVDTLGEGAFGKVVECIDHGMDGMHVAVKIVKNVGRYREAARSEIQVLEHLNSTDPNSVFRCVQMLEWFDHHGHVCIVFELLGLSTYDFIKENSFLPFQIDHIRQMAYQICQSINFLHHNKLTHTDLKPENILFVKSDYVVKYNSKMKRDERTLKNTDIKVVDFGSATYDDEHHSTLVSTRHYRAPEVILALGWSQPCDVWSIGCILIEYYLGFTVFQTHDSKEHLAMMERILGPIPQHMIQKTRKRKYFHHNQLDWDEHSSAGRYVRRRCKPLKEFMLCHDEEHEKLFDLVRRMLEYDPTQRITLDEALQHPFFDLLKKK
Cytochrome P450 1A2 (Homo sapiens), sequence (P05177 whole entry, looked up): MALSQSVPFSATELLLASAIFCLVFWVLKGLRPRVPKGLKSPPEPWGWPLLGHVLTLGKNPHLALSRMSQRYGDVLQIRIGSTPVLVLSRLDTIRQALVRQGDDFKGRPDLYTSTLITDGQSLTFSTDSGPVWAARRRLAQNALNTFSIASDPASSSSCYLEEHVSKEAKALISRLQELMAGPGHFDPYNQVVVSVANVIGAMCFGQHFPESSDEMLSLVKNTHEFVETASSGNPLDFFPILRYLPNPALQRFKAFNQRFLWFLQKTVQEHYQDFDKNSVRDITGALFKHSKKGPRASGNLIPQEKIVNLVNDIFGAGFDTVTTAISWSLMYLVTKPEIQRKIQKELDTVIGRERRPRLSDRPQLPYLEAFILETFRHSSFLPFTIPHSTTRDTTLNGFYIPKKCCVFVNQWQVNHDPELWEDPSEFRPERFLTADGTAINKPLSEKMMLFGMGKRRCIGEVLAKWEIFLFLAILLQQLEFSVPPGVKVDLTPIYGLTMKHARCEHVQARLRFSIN
Ubiquitin carboxyl-terminal hydrolase 1 (Homo sapiens), sequence (O94782 whole entry, looked up): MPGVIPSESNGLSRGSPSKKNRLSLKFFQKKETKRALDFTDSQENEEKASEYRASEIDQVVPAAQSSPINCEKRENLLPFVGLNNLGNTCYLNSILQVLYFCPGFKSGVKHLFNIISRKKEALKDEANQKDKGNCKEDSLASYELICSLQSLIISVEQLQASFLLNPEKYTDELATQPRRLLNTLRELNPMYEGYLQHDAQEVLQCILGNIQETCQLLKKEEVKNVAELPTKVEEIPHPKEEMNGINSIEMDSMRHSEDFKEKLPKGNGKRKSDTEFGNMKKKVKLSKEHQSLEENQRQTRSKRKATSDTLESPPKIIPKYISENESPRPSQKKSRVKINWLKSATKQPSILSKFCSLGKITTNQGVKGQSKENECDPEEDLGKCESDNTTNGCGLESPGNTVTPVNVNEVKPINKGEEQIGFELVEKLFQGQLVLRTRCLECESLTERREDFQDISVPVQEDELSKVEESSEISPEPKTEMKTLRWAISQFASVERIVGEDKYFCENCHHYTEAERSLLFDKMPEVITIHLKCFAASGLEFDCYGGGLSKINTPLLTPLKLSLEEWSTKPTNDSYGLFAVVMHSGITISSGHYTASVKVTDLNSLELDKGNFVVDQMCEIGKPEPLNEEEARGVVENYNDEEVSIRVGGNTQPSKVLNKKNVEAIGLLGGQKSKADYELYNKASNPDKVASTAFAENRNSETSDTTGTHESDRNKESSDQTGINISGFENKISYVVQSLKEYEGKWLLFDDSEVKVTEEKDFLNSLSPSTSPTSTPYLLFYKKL
Cytochrome P450 2C19 (Homo sapiens), sequence (P33261 whole entry, looked up): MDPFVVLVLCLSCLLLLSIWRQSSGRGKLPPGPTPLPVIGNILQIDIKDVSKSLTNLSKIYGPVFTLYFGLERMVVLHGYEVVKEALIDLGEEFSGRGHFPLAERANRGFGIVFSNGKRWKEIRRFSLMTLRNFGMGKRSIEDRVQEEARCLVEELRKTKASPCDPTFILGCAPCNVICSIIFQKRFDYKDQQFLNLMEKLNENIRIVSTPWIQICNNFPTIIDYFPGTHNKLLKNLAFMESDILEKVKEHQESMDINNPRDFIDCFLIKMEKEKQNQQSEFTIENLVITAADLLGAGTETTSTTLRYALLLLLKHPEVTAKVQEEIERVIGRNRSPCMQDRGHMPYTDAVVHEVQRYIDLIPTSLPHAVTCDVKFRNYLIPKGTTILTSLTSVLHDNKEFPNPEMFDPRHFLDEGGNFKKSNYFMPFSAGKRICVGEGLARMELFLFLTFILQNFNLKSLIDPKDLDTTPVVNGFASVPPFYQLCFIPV

Regarding `Cn1c(=O)c(-c2cccs2)nc2cnc(N3CCNCC3)nc21`, the Potency is > 11.4 µM (inactive) in assay [1]; 10 µM (active) in [2]; > 9.22 µM (inactive) in [3]; > 46 µM (inactive) in assay [4]; 3.16 µM (active) in assay [8]. For the same molecule, in assay [5], the molecule was called inactive. Besides, the Potency entry in assay [6], in assay [7], in assay [10], in assay [11], in assay [12] and in assay [13] was “inactive” in each case. In [14], the Potency result was “inactive”. Besides, in assay [9], the activity change, negative = inhibition was 4.59% (inactive). Also, the max response in assay [9] (setting [20]) is 15.4%; in assay [9] (setting [21]), 18.9%.

For the molecule `COc1ccc(-c2nc3cnc(N4CCN(C)CC4)nc3n(Cc3cccs3)c2=O)cc1`, the Potency in assay [1] is > 11.4 µM (inactive); in assay [3], > 9.22 µM (inactive); in assay [4], > 46 µM (inactive). For the same molecule, the Potency entry in assay [6], in assay [15], in assay [10], in assay [11], in [12] and in assay [13] was “inactive” in each case. In addition, in [14], the Potency entry is “inactive”. Further, in assay [9], the activity change, negative = inhibition is 1.59% (inactive). The values for the max response in assay [9] (setting [20]) and in assay [9] (setting [21]) were 17.6% and 18%, respectively.

On to `CC(=O)NCCNc1ncncc1-c1ccc(N(C)C)cc1`, for which the values for the activity change, negative = inhibition in assay [16], in assay [17] and in assay [9] were -11.6% (inactive), 9.49% (inactive) and -9.91% (inactive), respectively. Besides, the Potency in assay [2] is 6.31 µM (active); in assay [3], > 46 µM (inactive); in [4], > 46 µM (inactive); in assay [19], 2 µM (active). In addition, the activity, negative = inhibition in assay [18] is 9.91% (inactive). Moreover, in assay [5], the call was inactive. In addition, the Potency entry in [7], in assay [10], in assay [11], in [12] and in assay [14] was “inactive” in each case. The results for the max response in assay [9] (setting [20]) and in [9] (setting [21]) were 25.7% and 8.09%, respectively.
